Screening data as filed in PubChem BioAssay.
TDP1 cell noCPT: qHTS for Inhibitors of human tyrosyl-DNA phosphodiesterase 1 (TDP1): qHTS in cells in absence of CPT | Potency, µM (titrated, usually from 46.2 µM), for inactives: top-dose activity change, negative = growth inhibition, hits mostly inhibitors | DT40 Tdp1-/- hTDP1 cells, no CPT, ATP luminescence, 48 h | 15% of 420,000 active; also: potency is read from the fitted curve at half-maximal effect; nearly all actives have a fitted effect of over 55% in size
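Seeded 400 DT40-hTDP1 cells/well (vehicle DMSO, no 20 nM CPT); pinned compounds; ≥48 hr at 37 °C; CellTiter-Glo luminescence as viability measure.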
HT1080 IDH1KD tx: qHTS for induction of synthetic lethality in tumor cells producing 2HG: qHTS for the HT-1080-IDH1KD cell line; HT-1080 IDH1 knockdown viability, ATP luminescence, 48 h; Potency, µM (doses to about 46.1 µM), for inactives: at the highest dose activity, negative = toxicity, most hits filed as cytotoxic; 2% of 360,000 active; AID 686971, 2013;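 also: potency is read from the fitted curve at half-maximal effect; 0% = DMSO wells and -100% = cell-free medium wells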
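% activity derives from luminescence (CellTiter-Glo), normalised to DMSO and no-cell wells. HT-1080-IDH1KD cells, 750/well, had 48 h compound exposure at 37 °C.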
HT1080-NT tox: qHTS for induction of synthetic lethality in tumor cells producing 2HG: qHTS for the HT-1080-NT fibrosarcoma cell line. AID 686970, 2013. HT-1080-NT fibrosarcoma viability, CellTiter-Glo ATP luminescence, 48 h. 1.6% of 360,000 active. Potency, µM (highest dose often 46.1 µM), for inactives: at the top dose activity, negative = less viability, hits mostly cytotoxic;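 also: NT is the 2HG producing partner of a matched IDH1 knockdown line; potency is read from the fitted curve at half-maximal effect; 0% = DMSO-treated cells and -100% = media-only wells without cells; nearly all actives have a fitted effect of over 55% in size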
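Toxicity toward the 2HG-producing NT line was scored as %Activity, normalised to DMSO and no-cell wells, from CellTiter-Glo luminescence after 48 hours' treatment.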
TDP1 cell CPT: qHTS for Inhibitors of human tyrosyl-DNA phosphodiesterase 1 (TDP1): qHTS in cells in presence of CPT. chicken DT40 Tdp1-/-;hTDP1 cells + 20 nM CPT, ATP luminescence, 48 h. Potency, µM (series often up to 46.2 µM), inactives show at the top dose activity change, negative = growth inhibition, usual class: inhibitors. 12% of 420,000 active. AID 686979, 2013; also: potency is read from the fitted curve at half-maximal effect; nearly all actives have a fitted effect of over 55% in size
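Cell growth measured by CellTiter-Glo luminescence after a minimum 48 h, 37 C compound exposure with 20 nM CPT in Tdp1-knockout DT40 cells stably expressing hTDP1, seeded 400/well; qHTS titration format.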
IL1B secr inh: qHTS for Inhibitors of Inflammasome Signaling: IL-1-beta AlphaLISA Primary Screen | THP-1 LPS/ATP IL-1B secretion, AlphaLISA, 16 h; hits give low values | activity change, % at 57.5 µM | 4.7% of 360,000 active | AID 743279, 2014; in the data active = activity change below about -50%; inconclusive = mostly about -30% to -49%
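Secreted IL-1B measured by AlphaLISA bead assay after 16 h compound exposure of THP-1 cells; compounds (final up to 57.5 uM) added 1 h before LPS (250 ng/mL) and ATP (1.25 mM) stimulation; lower signal means less secretion.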
An asterisk follows results filed as active; u = inconclusive; x = not tested or not shown; [ ] = dose if it differs, or a comment. An excerpt weighted towards active compounds, which were near 19% of everything screened. Unless noted, calls follow the shape of the dose curve; as a rule, active = well fitted curve in the direction sought with a large enough effect; inconclusive = small, poorly fitted or top-dose-only effect, or another doubt; inactive = no such curve, though single readings can be large; an effect the other way counts as inactive or inconclusive. Unless noted, % is scaled to controls: 0 for no effect and ±100 for the full control effect.

SMILES | TDP1 cell noCPT | HT1080 IDH1KD tx | HT1080-NT tox | TDP1 cell CPT | IL1B secr inh
CCCCCn1c(CNC(=O)c2cccs2)nc2ccccc21 | u | 8%[9.24 µM] | 13µM* | u | -54*
CCc1cccc(C)c1Nc1c(-c2cccc(O)c2)nc2sccn12 | 16µM* | x | x | 15µM* | x
CC(=O)c1cccc(-c2ccnc3c2CC(C(=O)Nc2ccc(Cl)cc2)O3)c1 (configuration not stated) | 21µM* | 16µM* | u | u | -8
CC(C)c1nc(SCC(=O)Nc2nc3c(s2)CCCC3)c2ccccc2n1 | 11µM* | 11µM* | u | 18µM* | -63*
Cc1ccc(NC(=O)CCc2ccc(S(=O)(=O)N3CCOCC3)cc2)c(C)c1 | -9% | -5% | -12% | -25% | 0
COc1cc(/C=C/C(=O)OCC(=O)N2CCN(S(=O)(=O)c3ccc(C)cc3C)CC2)cc(Cl)c1OC | 18µM* | 6% | 6% | u | 1
Cn1c(SCC(=O)N/N=C/C=C/c2ccco2)nc2ccccc21 | 18µM* | 8% | 12% | 18µM* | 0
O=C(O)c1ccc(Cl)c(NC(=O)C2CCN(S(=O)(=O)c3ccc4c(c3)OCCO4)CC2)c1 | 8% | 2% | -2% | 0% | 3
O=C(NNC(=S)Nc1ccccc1)c1cc(-c2cccnc2)nc2ccccc12 | -14% | -6% | 5% | -21% | -7
O=C(c1cccs1)N1CCN(Cc2cn[nH]c2-c2ccc(F)cc2F)CC1 | 2% | -4% | -1% | -18% | -51*
CCCCC/C=C\C/C=C\CCCCCCCC(=O)O[C@@H](CO)COC(=O)CCCCCCCCCCCCCCCCC | -1%[4.12 µM] | x | x | 0%[4.12 µM] | x
CC(=O)Nc1ccc(S(=O)(=O)Nc2ccc(Cc3ccncc3)cc2)cc1 | 9.2µM* | -6% | u | u | -5
O=C(c1nc2ccccn2c1CNCCn1ccc2ccccc21)N1CCOCC1 | -15% | -1% | 0% | u | 14
O=S(=O)(c1ccccc1)N1CCC(O)(CSc2ccc(Cl)cc2)CC1 | 26µM* | -15% | u | u | u
COc1ccc(OC)c(NC(=O)c2c(NCc3ccc(N(C)C)cc3)sc3c2CCCC3)c1 | u | x | x | 21µM* | x
CC(C)c1nc(SCC(=O)NC2CCCC2)c2ccccc2n1 | u | 1% | -16% | -26% | u
Cc1noc(C)c1S(=O)(=O)Nc1ccc(C(=O)Nc2ccc(C(C)C)cc2)cc1 | 9.2µM* | x | x | 12µM* | x
CCn1c(=O)c(C(=O)NNC(=O)c2ccccc2F)c(O)c2ccccc21 | 18µM* | -25% | u | u | 5
COc1cc(CN2CCC3(CCC(CNC(=O)c4ccccc4)O3)CC2)cc(OC)c1 (configuration not stated) | u | x | x | 10µM* | x
O=C(COC(=O)c1cn(-c2ccccc2)nc1-c1cccnc1)NC1CC1 | u | 16% | 20% | -13% | -3
COc1ccc(-c2cn(Cc3ccc4ccccc4c3)nn2)cc1 | -17% | 0% | 20% | u | 17
COc1cccc(-c2nnc3n2N=C(C(C)(C)C)CS3)c1 | 9.2µM* | u | u | 16µM* | -93*
O=C(CC1Sc2ccccc2NC1=O)NNc1ccc(Cl)cc1Cl (configuration not stated) | u | u | u | u | -58*
CCOc1ccc(OCC)c(Nc2nc3ccccc3c3nnc(C)n23)c1 | u | x | x | 1% | x
Cc1csc(SC(C)C(=O)NC2CCCCC2C)n1 (configuration not stated) | -17% | 5% | 0% | 25% | 4
SMILES | TDP1 cell noCPT | HT1080 IDH1KD tx | HT1080-NT tox | TDP1 cell CPT | IL1B secr inh
CCN1CCN(c2ccc(S(=O)(=O)N3CCCCC3)cc2NC(=O)CCNC(C)=O)CC1 | 3% | 8% | 3% | -6% | 4
O=C1NN(c2ccccc2)C(=O)/C1=C/c1ccc(Sc2ccc(Cl)cc2)o1 | 21µM* | -6% | -9% | u | 15
CC(C)(C)Cc1c(-c2ccc(C#N)cc2)nc2ccc(Cl)cn12 | 16µM* | -14% | -5% | u | -18
O=C1C2C3c4ccccc4C(c4ccccc43)[C@@H]2C(=O)N1c1cccnc1 (some centres not stated) | 23µM* | 7% | 4% | u | -5
COc1ccc(C(=O)OC(COc2ccccc2)Cn2ccnc2)cc1 (configuration not stated) | u | -15% | -13% | -12% | -90*
CCCn1c(N)c(C(=O)CSc2ncnc3sccc23)c(=O)n(C)c1=O | u | -11% | -6% | u | 2
CCN(C(=O)CSc1ncccn1)C1CCS(=O)(=O)C1 (configuration not stated) | 14% | 1% | -6% | -4% | -9
COc1ccc(OCC(=O)NC(=S)Nc2ccc(S(=O)(=O)Nc3cc(C)on3)cc2)cc1 | 6% | 4% | 3% | 7% | 15
O=C(O)CSc1nc2c(c(=O)[nH]1)CCCC2 | -1% | -3% | 16% | -4% | 29
COc1ccc(C(C(=O)NC2CCCCC2)N(C(=O)c2sc(C)nc2C)c2ccc(OC)cc2)cc1 (configuration not stated) | -22% | -4% | 3% | u | 5
Cc1ccc(N2CC(C(=O)NCCS(=O)(=O)N3CCN(c4ccc(F)cc4)CC3)CC2=O)cc1 (configuration not stated) | 10% | 12% | 13% | -1% | -19
CCOc1ccc(-c2noc([C@@H]3O[C@H](CO)[C@@H](O)[C@H]3O)n2)cc1 | u | 8% | 12% | u | -58*
O=C(N/N=C/c1cn(-c2ccccc2)nc1-c1cc2ccccc2o1)c1cccnc1 | 5.2µM* | 0% | 11% | 3.3µM* | -222*
COCCCNC(=O)c1ccc2c(c1)N(Cc1ccccc1F)C(=O)c1ccccc1S2=O (configuration not stated) | -14% | x | x | -6% | x
Cc1ccccc1Nc1nc(N)nc(CSc2nnc(C)n2C)n1 | 14% | 15% | 1% | -3% | 6
COc1ccc(Cc2nnc(Nc3ccc(C)cc3)o2)cc1OC | 6.5µM* | u | -6% | 8.2µM* | -24
COc1ccccc1NC(=O)C1=C(C)Nc2nc(SCc3cccc(F)c3)nn2C1c1ccc(C(=O)O)cc1 (configuration not stated) | 4% | x | x | -9% | x
CSc1ccccc1NC(=O)COc1ccccc1Cl | -22% | -4% | -2% | 4% | 19
O=C(NCCc1csc(-c2ccc(Cl)cc2)n1)c1cccs1 | 16µM* | x | x | u | x
